The campaign covered roughly 5,900 compounds. About 100 (1.7%) were called active. Many of the other results were omitted from the sample, so actives are more common in it than they were. A number with no mark means an inactive call.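 How the source made its calls: active means binding response below 72% of control, or above a set upper limit, though filed actives all read lower; inactive means the rest.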

Experimental findings from PubChem BioAssay AID1894 (NMMLSC, 2009) are described below.

For the test, the target named is Mitogen-activated protein kinase kinase kinase 3 (Homo sapiens) (UniProt Q99759). Nature of the test: MEKK3 wild-type PB1 binding to MEK5, inhibitors, confirmation, biochemical, bead multiplex flow cytometry, single concentration, wildtype (AID 1894).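 Further: 100% = DMSO only wells and 0% = binding blocked by excess unlabeled MEK5.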 The following applies: Alexa488-MEK5 binding to MEKK3, at 10 µM, hits give low values. (In general: In flow cytometry, cells or beads pass a laser one at a time.)
Sequence of Mitogen-activated protein kinase kinase kinase 3 (Homo sapiens) (Q99759 whole entry, looked up): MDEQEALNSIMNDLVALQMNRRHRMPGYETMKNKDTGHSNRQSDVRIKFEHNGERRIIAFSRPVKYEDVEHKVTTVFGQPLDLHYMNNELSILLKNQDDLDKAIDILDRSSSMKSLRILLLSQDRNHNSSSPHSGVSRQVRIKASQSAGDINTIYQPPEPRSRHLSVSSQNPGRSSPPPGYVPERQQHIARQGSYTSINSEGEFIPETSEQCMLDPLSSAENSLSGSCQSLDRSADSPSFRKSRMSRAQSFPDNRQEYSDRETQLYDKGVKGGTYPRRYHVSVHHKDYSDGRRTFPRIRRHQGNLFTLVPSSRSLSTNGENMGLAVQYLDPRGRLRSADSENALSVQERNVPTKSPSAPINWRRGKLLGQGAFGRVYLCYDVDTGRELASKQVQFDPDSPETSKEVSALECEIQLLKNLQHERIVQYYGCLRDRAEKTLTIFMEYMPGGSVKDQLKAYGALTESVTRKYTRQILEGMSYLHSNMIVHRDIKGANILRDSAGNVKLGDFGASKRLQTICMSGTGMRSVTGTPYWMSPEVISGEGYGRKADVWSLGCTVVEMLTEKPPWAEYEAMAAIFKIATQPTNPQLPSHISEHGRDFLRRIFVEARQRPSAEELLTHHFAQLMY
With `CC1CN(C(=O)c2ccccc2NS(=O)(=O)c2cccc([N+](=O)[O-])c2)CC(C)O1` (configuration not stated), the binding response (% of control) is 101%. As to `COc1cccc(NC(=S)NCCCN2CCOCC2)c1`, the binding response (% of control) was 106%. Consider `CC(C)CC(=O)NC(=S)NCc1ccccc1`, for which the binding response (% of control) was 99%. The same measure for `Cc1nn(-c2ccccc2)c(NC(=O)c2cccs2)c(-c2ccc(Cl)cc2)c1=O`: 101%; for `O=C(OCc1cc(Cl)ccc1OC(F)F)c1cccnc1`: 97%. For `CCN(CC)CCCNC(=O)c1ccc2c(=O)n(Cc3ccc4c(c3)OCO4)c(=S)[nH]c2c1` the value was 101%; for `CC1(C)Cc2cccc(OCC(=O)N3CCN(c4ccc([N+](=O)[O-])cc4)CC3)c2O1`, 103%. Take `CCN(CC)CCOCCOc1ccc(Cl)c2ccccc12`: the binding response (% of control) was 107%. The same measure for `COc1cc(Br)c(-c2sc(Nc3ccccc3)n[n+]2-c2ccccc2)cc1OC`: 102%; for `O=C(NCc1ccccc1Cl)NC(=O)c1csc([N+](=O)[O-])c1`: 103%. Consider `O=C(O)c1cc(Cl)c(Cl)cc1C(=O)Nc1cccc2ncccc12`, for which the binding response (% of control) is 102%. The same measure for `CCNC(=O)CSc1nc(-c2ccccc2)cs1`: 104%. The same measure for `Cn1c2ccccc2c(=O)c2c(=O)n(Cc3ccco3)c(COc3ccccc3)nc21`: 100%; for `CCCn1c(=N)n(CC(=O)c2ccc(Cl)c(Cl)c2)c2ccccc21`: 109%; for `O=c1[nH]c(=S)[nH]c2[nH]c(=S)[nH]c12`: 100%. For `CN1C(=O)/C(=C\c2ccc(-c3ccccc3)o2)SC1=S`, the binding response (% of control) was 70% (active). For `COC(=O)c1c(NC(=O)COC(=O)[C@@H](NS(=O)(=O)c2ccccc2)C(C)C)sc2c1CCC2`, the binding response (% of control) was 102%. For the compound `COc1cccc(NC(=S)NCc2ccccn2)c1`, the binding response (% of control) was 96%. Turning to `COc1cccc(C2CC(c3ccccc3)=NN2S(=O)(=O)c2ccccc2)c1OC` (configuration not stated), the binding response (% of control) is 100%. The same measure for `COc1cccc(OCC(=O)NNC(=O)c2cnccn2)c1`: 101%; for `COc1cc(CC(=O)N/N=C/c2ccccc2)c([N+](=O)[O-])cc1OC`: 104%; for `Cc1cccc(CSc2nnc(C)c(=O)n2N)c1`: 103%. `COc1ccc(C2CC(=O)Nc3cc(C)c(C)cc32)c(OC)c1OC` (configuration not stated): the binding response (% of control) was 104%. For `Cc1ccc(S(=O)(=O)NC(=O)N2CCCC(C)(C)C2)cc1`, the binding response (% of control) was 98%. As for `COC(=O)C1=NN(c2ccccc2)C2C(=O)N(c3ccccc3OC)C(=O)C12` (configuration not stated), the binding response (% of control) was 103%. As for `COC(=O)CCc1sc(Nc2ccc(Br)cc2)nc1-c1ccc(OC)cc1`, the binding response (% of control) was 106%. For the compound `COc1ccc(C(=O)NCC(=O)N/N=C/c2ccc([N+](=O)[O-])o2)cc1OC`, the binding response (% of control) is 93%. The same measure for `CN(C)CCCNC(=S)N1CCN(c2nc(-c3ccccc3)cs2)CC1`: 102%; for `CN(C)CCCNC(=O)c1cc(C(=O)Cc2ccc(Cl)cc2)c[nH]1`: 98%. As for `Cc1ccc2c(C)c(C(=O)N3CCN(c4ccncc4)CC3)oc2c1C`, the binding response (% of control) was 108%. Regarding `O=C(c1cnn(-c2ccc(Cl)cc2)c1)c1ccccc1O`, the binding response (% of control) is 110%. On to `Cc1ccc(C(=O)NC(=S)Nc2ccc3[nH]c(=O)[nH]c3c2)cc1C`, for which the binding response (% of control) was 100%. Turning to `O=C(CN1C(=O)c2cccnc2Oc2ccc(Cl)cc21)Nc1ccc(F)cc1`, the binding response (% of control) is 103%. `COc1ccc(-c2[nH]ncc2CN(C)Cc2c(C)n[nH]c2C)c(OC)c1`: the binding response (% of control) was 109%. With `CCOc1ccc(S(=O)(=O)NCCCn2ccnc2)cc1NC(C)=O`, the binding response (% of control) is 97%. Regarding `COc1ccc(S(=O)(=O)Nc2ccc3oc(C)c(C(C)=O)c3c2)cc1`, the binding response (% of control) is 100%.

In the case of `CC(=O)N1CCN(S(=O)(=O)c2ccc(C)c([N+](=O)[O-])c2)C1C(C)C` (configuration not stated), the binding response (% of control) is 97%. For `Cc1nn(-c2ccccc2)c(C)c1NC(=O)CCl`, the binding response (% of control) is 97%. Turning to `O=C(O)CC(Cc1ccccc1)C(=O)Nc1ccc([N+](=O)[O-])cc1` (configuration not stated), the binding response (% of control) was 100%. Take `Cc1ccc(CNC(=O)Cn2c(=O)c3sccc3n(Cc3cccc([N+](=O)[O-])c3)c2=O)cc1`: the binding response (% of control) is 102%. Consider `O=C(Nc1cccnc1)c1cc(Cl)ccc1Cl`, for which the binding response (% of control) is 106%. In the case of `c1ccc(Nc2nc(N3CCOCC3)c3ccccc3n2)cc1`, the binding response (% of control) was 106%. In the case of `O=C(NCCCN1CCCCCC1)c1ccc(N2CCCC2=O)cc1`, the binding response (% of control) is 110%. Consider `COc1cc(/C=C2\SC(=S)N(Nc3ncc(C(F)(F)F)cc3Cl)C2=O)cc(OC)c1OC`, for which the binding response (% of control) is 90%. For `O=C(O)/C=C\C(=O)Nc1ccc(OCc2ccccc2)cc1` the value was 98%. With `CN(C)CCCN(C(=O)COc1ccccc1)c1nc2c(Cl)cccc2s1`, the binding response (% of control) was 108%. For the compound `COc1cc(-c2nnc(Cn3cc(C(F)(F)F)ccc3=O)o2)cc(OC)c1OC`, the binding response (% of control) was 102%. The same measure for `N=C1/C(=C/c2cccn2-c2cccc([N+](=O)[O-])c2)C(=O)N=C2SC=CN12`: 100%; for `FC(F)(F)c1nc(-c2ccccc2)ncc1-c1nnnn1-c1ccccc1`: 100%; for `CCOC(=O)N1CCN(CC(=O)n2c(C)c(C)c3ccccc32)CC1`: 97%. For `CCN(CC)C(=O)CC(c1ccc2c(c1)OCO2)c1c(OC)cc(OC)c2c(-c3ccccc3)cc(=O)oc12` (configuration not stated) the value was 103%. As to `Cc1c(CN2CCC(CO)(CCOc3ccccc3)CC2)[nH]c2ccc(Cl)cc12`, the binding response (% of control) is 112%. On to `CCOC(=O)CN(C)S(=O)(=O)c1ccc(-c2cc(C(=O)OC)sc2C(F)(F)F)cc1`, for which the binding response (% of control) is 103%. Consider `O=c1c(/C=N/O)coc2ccc(Cl)cc12`, for which the binding response (% of control) is 101%. For `CCOc1cc(C2C(C(=O)OC)=CN(C3CCCC3)C=C2C(=O)OC)cc(Br)c1O` the value was 109%; for `C/C(CC(=O)NC(C)(C)C)=N\NC(=O)c1ccco1`, 100%. On to `CCn1c(NC(=O)c2ccccc2)c(-c2cccs2)c(=O)c2ccccc21`, for which the binding response (% of control) is 101%.
